Data: PubChem BioAssay (EPA / NIEHS)
Calls of active or inactive are those of the source. The calls were made as follows: active = hit-call score of the fitted dose curve at least 0.9, where 1 is the maximum; inactive = score below 0.9.

How the values were obtained:
[1] = biological target: Transcription factor E2F1 (Homo sapiens) (UniProt Q01094); experiment: ATG_E2F_CIS: Attagene CIS-FACTORIAL HepG2 Assay for human E2F Transcription Factor 1 (AID 2282935); settings: HepG2 Attagene cis-reporter, E2F reporter RNA transcripts; actives raise or lower the signal
In short: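 Gain or loss of reporter transcript, fitted against DMSO, reflects E2F1-driven transcription. Transiently transfected HepG2 dosed 24 h before RNA isolation. Quantified by fluorescent RT-PCR products separated by capillary electrophoresis.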

[2] = ATG_E_Box_CIS: Attagene CIS-FACTORIAL HepG2 Assay for human Enhancer Box (E-box) (AID 2282936); settings: HepG2 E-box cis-reporter transcription, actives raise or lower the signal
In short: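 E-box-driven reporter transcripts measured in transiently transfected HepG2 after 24 h exposure: RNA reverse-transcribed, PCR-amplified, fluorescently labelled, digested and resolved by capillary electrophoresis. Gain or loss relative to DMSO.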

[3] = ATG_M_61_CIS: Attagene CIS-FACTORIAL HepG2 Assay for M61 Transcription Factor (Internal Marker) (AID 2282937); settings: HepG2 Attagene CIS-FACTORIAL M61 internal marker reporter; actives raise or lower the signal
In short: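 Background-control endpoint: HepG2 cells with cis-regulated reporter constructs, 24 h exposure, reporter mRNA detected via fluorescent primer extension and capillary electrophoresis; values from bidirectional fitting with DMSO baseline.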

[4] = ATG_EGR_CIS: Attagene CIS-FACTORIAL HepG2 Assay for human Early Growth Response 1 (EGR1) (AID 2282938); settings: HepG2 Attagene CIS-FACTORIAL EGR reporter mRNA; actives raise or lower the signal
In short: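 Endpoint derived by bidirectional fitting versus DMSO vehicle. Method: cis-promoter reporter units transfected into HepG2, 24 h dosing, RNA isolation, RT-PCR with 6-FAM primer extension and HpaI digestion, then capillary electrophoresis fluorescence detection.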

[5] = ATG_M_19_CIS: Attagene CIS-FACTORIAL HepG2 Assay for M19 Transcription Factor (Internal Marker) (AID 2282939); settings: HepG2 Attagene CIS-FACTORIAL M19 internal marker reporter; actives raise or lower the signal
In short: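 Signals come from fluorescence of labelled reporter-specific PCR fragments resolved by capillary electrophoresis, following 24 h treatment of HepG2 cells transfected with cis-promoter reporter units; activity was fitted in both directions relative to DMSO.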

[6] = ATG_ERE_CIS: Attagene CIS-FACTORIAL HepG2 Assay for Estrogen Response Element (ERE) (AID 2282940); settings: HepG2 ERE cis-reporter, Attagene RNA transcript; actives raise or lower the signal
In short: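 Fluorescence of capillary-separated, FAM-labelled reporter cDNA fragments indicates reporter mRNA levels in HepG2 cells exposed to chemicals for 24 h. Transient transfection with cis-regulated units; data fitted in both directions against DMSO.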

[7] = ATG_Ets_CIS: Attagene CIS-FACTORIAL HepG2 Assay for human Erythroblast Transformation Specific (ETS) (AID 2282941); settings: HepG2 ETS cis-reporter transcription, actives raise or lower the signal
In short: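 RT-PCR/capillary electrophoresis fluorescence read-out of reporter mRNA; HepG2 transient multi-reporter transfection; 24 h compound exposure; gain or loss of signal fitted bidirectionally relative to DMSO.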

[8] = biological target: Hepatocyte nuclear factor 3-beta (Homo sapiens) (UniProt Q9Y261); experiment: ATG_FoxA2_CIS: Attagene CIS-FACTORIAL HepG2 Assay for human Forkhead box A2 (FOXA2) (AID 2282942); settings: HepG2 cis-reporter transcription factor activity, 24 h; actives raise or lower the signal
In short: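 Measured: reporter mRNA induction or loss in HepG2 transiently carrying multiple cis-regulated reporter units, 24 h after dosing. Quantified by RT-PCR plus capillary electrophoresis, normalised to DMSO.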

[9] = ATG_FoxO_CIS: Attagene CIS-FACTORIAL HepG2 Assay for human Forkhead box O (FoxO) (AID 2282943); settings: HepG2 Attagene cis-reporter, FoxO element, mRNA; actives raise or lower the signal
In short: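 HepG2, transient MRTU transfection (cis element, endogenous TFs). Dose 24 h. TriZol RNA → oligo(dT) RT → PCR → 6-FAM primer extension → HpaI cut → CE. Gain/loss vs DMSO.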

[10] = ATG_GATA_CIS: Attagene CIS-FACTORIAL HepG2 Assay for human GATA Binding Protein (AID 2282944); settings: HepG2 GATA cis-element reporter, Attagene multiplex mRNA; actives raise or lower the signal
In short: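 After transfecting HepG2 cells with multiple cis-regulated reporter units, chemicals are dosed for 24 h; isolated RNA undergoes RT-PCR and fluorescent labeling before capillary electrophoresis, with activity expressed against DMSO.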

[11] = ATG_GLI_CIS: Attagene CIS-FACTORIAL HepG2 Assay for human Zinc Finger Protein GLI1 (AID 2282945); settings: HepG2, Attagene cis-factorial reporter mRNA, GLI element; actives raise or lower the signal
In short: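 Bidirectional curve fits relative to DMSO, using reporter mRNA levels from RT-PCR plus capillary electrophoresis. Cells were HepG2 transiently carrying cis-regulated reporter constructs, harvested 24 h after dosing.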

[12] = biological target: Bile acid receptor (Homo sapiens) (UniProt Q96RI1); experiment: ATG_IR1_CIS: Attagene CIS-FACTORIAL HepG2 Assay for human Nuclear Receptor Subfamily 1 Group H Member 4 (NR1H4), IR1 submotif (AID 2282946); settings: IR1 reporter transcription, actives raise or lower the signal
In short: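 HepG2 cells transiently transfected with multiplexed cis-element reporter units read endogenous transcription factor activity. After 24 h compound exposure, reporter mRNA was quantified by RT-PCR, fluorescent labelling, HpaI digestion and capillary electrophoresis; bidirectional fitting versus DMSO baseline.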

[13] = ATG_ISRE_CIS: Attagene CIS-FACTORIAL HepG2 Assay for human Interferon Regulatory Factor 1 (IRF1) binding to an Interferon-Stimulated Response Element (ISRE) (AID 2282948); settings: HepG2 ISRE cis-reporter (Attagene), mRNA transcription readout; actives raise or lower the signal
In short: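 Read-out: fluorescent RT-PCR products resolved by capillary electrophoresis, reporting endogenous transcription factor activity via ISRE-driven reporter mRNA in transfected HepG2 cells dosed for 24 h; gain or loss fitted relative to DMSO.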

[14] = ATG_M_32_CIS: Attagene CIS-FACTORIAL HepG2 Assay for M32 Transcription Factor (Internal Marker) (AID 2282949); settings: HepG2 Attagene cis-factorial M32 reporter, mRNA; actives raise or lower the signal;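 also: background control marker of the multiplexed CIS panel rather than a real target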
In short: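 HepG2 transfectants (cis-regulated reporter transcription units) dosed 24 h. Reporter mRNA by RT-PCR plus CE, analysed as gain or loss relative to DMSO.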

[15] = ATG_M_06_CIS: Attagene CIS-FACTORIAL HepG2 Assay for M06 Transcription Factor (Internal Marker) (AID 2282950); settings: HepG2 Attagene CIS-FACTORIAL M06 internal marker reporter; actives raise or lower the signal
In short: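 HepG2 liver cells, 24 h exposure. Reporter transcripts from transfected cis-element constructs quantified by RT-PCR/capillary electrophoresis fluorescence. Bidirectional curve fit against DMSO.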

[16] = biological target: Hypoxia-inducible factor 1-alpha (Homo sapiens) (UniProt Q16665); experiment: ATG_HIF1a_CIS: Attagene CIS-FACTORIAL HepG2 Assay for human Hypoxia Inducible Factor 1 (HIF1A) (AID 2282951); settings: HepG2 Attagene cis-factorial HIF1a reporter transcription; actives raise or lower the signal
In short: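 Dosed 24 h, transfected HepG2 cells yielded total RNA whose reporter transcripts were RT-PCR-amplified and sized by capillary electrophoresis using fluorescent labelling; DMSO defined baseline, with gain and loss of signal both fitted.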

[17] = biological target: Hepatocyte nuclear factor 6 (Homo sapiens) (UniProt Q9UBC0); experiment: ATG_HNF6_CIS: Attagene CIS-FACTORIAL HepG2 Assay for human Hepatocyte Nuclear Factor 6 (HNF6) (AID 2282952); settings: HepG2 Attagene cis-factorial HNF6 reporter transcription; actives raise or lower the signal
In short: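 Readout: fluorescent reporter-transcript fragments resolved by capillary electrophoresis after RT-PCR, reflecting endogenous factor activity in transfected HepG2. Exposure 24 h. Gain or loss of signal fitted bidirectionally against DMSO.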

[18] = biological target: Heat shock factor protein 1 (Homo sapiens) (UniProt Q00613); experiment: ATG_HSE_CIS: Attagene CIS-FACTORIAL HepG2 Assay for human Heat Shock Transcription Factor 1 (HSE) (AID 2282953); settings: HepG2 HSE cis-reporter, Attagene RNA transcription; actives raise or lower the signal
In short: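 Endogenous transcription factor activity captured via cis-promoter reporter units transfected into HepG2; treatment lasted 24 h. Fluorescence intensity of reporter fragments analysed with bidirectional curve fitting, DMSO baseline.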

[19] = ATG_MRE_CIS: Attagene CIS-FACTORIAL HepG2 Assay for human Metal Responsive Element (MRE) (AID 2282954); settings: HepG2 MRE cis-reporter transcription, Attagene multiplex; actives raise or lower the signal
In short: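 Endogenous MRE-dependent transcription read as reporter mRNA in transiently transfected human HepG2 cells at 24 h. RNA reverse-transcribed, PCR-amplified, labelled and resolved by capillary electrophoresis; gain or loss relative to DMSO.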

[20] = ATG_GRE_CIS: Attagene CIS-FACTORIAL HepG2 Assay for human Glucocorticoid Response Elements (GRE) (AID 2282947); settings: HepG2 GRE cis-reporter, Attagene multiplex mRNA; actives raise or lower the signal
In short: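 Reporter transcripts read by RT-PCR with capillary electrophoresis fluorescence after a 24 h chemical exposure of HepG2 cells transiently transfected with multiple cis-element reporter units. Gain or loss fitted against DMSO.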

Chain of Hypoxia-inducible factor 1-alpha (Homo sapiens) (Q16665 whole entry, looked up): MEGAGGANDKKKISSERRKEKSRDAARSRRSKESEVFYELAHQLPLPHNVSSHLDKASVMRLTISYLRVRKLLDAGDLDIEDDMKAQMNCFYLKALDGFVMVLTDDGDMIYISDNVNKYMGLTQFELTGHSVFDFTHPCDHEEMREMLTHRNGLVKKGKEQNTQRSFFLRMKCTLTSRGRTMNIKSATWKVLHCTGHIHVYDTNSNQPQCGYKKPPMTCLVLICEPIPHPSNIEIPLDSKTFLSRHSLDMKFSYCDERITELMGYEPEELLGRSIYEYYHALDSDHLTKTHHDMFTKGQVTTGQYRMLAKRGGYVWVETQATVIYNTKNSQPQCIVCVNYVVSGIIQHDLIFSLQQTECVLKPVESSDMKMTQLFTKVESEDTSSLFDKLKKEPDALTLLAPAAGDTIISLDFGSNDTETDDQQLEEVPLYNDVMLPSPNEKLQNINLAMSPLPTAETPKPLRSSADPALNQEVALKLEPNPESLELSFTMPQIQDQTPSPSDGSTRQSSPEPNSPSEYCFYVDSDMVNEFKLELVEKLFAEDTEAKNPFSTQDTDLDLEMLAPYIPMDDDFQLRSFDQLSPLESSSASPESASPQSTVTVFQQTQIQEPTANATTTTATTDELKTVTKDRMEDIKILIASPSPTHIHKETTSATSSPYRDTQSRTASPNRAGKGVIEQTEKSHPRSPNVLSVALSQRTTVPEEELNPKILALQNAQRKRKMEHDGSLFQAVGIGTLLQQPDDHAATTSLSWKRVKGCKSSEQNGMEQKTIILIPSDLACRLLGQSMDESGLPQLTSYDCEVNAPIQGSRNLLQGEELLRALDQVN
Chain of Bile acid receptor (Homo sapiens) (Q96RI1 whole entry, looked up): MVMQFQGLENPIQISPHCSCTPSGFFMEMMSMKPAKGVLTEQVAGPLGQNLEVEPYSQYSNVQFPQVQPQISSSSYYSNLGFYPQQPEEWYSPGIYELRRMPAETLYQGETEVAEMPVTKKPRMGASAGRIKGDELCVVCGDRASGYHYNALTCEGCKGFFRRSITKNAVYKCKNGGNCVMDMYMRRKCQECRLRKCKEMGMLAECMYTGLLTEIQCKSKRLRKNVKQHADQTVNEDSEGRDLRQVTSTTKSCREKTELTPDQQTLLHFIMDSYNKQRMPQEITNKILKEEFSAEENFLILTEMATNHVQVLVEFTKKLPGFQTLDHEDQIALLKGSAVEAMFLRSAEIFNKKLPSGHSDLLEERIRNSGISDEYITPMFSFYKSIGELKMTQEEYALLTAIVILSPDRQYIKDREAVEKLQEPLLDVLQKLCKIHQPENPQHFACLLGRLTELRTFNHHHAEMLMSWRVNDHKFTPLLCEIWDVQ
Chain of Heat shock factor protein 1 (Homo sapiens) (Q00613 whole entry, looked up, the tested form may be a part): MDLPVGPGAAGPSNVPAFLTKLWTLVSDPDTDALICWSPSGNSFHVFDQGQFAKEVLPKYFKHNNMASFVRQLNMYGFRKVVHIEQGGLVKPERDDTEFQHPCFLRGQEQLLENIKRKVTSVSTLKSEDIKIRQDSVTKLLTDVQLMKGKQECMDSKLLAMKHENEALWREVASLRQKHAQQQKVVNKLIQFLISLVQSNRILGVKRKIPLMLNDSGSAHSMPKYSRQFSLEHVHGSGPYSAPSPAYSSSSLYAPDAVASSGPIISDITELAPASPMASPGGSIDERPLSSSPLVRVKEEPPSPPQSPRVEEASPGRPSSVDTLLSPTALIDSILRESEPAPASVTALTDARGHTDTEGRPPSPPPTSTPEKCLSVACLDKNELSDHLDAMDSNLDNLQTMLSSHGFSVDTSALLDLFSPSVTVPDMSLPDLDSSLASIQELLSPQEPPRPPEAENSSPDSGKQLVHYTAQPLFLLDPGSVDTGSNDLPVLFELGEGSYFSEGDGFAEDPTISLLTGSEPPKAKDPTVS
Chain of Hepatocyte nuclear factor 3-beta (Homo sapiens) (Q9Y261 whole entry, looked up): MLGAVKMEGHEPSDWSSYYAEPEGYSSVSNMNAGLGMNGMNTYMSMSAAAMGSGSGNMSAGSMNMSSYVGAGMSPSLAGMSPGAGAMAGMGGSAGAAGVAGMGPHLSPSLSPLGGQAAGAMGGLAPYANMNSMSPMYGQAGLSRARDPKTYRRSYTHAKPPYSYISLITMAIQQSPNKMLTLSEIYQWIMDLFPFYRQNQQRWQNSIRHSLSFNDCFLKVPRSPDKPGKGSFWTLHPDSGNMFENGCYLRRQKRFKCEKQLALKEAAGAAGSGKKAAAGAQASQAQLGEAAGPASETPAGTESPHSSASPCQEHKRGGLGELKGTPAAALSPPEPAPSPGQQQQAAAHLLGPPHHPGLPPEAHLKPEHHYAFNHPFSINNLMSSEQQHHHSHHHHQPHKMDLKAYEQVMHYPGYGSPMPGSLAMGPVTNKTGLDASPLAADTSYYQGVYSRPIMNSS
Chain of Hepatocyte nuclear factor 6 (Homo sapiens) (Q9UBC0 whole entry, looked up, the tested form may be a part): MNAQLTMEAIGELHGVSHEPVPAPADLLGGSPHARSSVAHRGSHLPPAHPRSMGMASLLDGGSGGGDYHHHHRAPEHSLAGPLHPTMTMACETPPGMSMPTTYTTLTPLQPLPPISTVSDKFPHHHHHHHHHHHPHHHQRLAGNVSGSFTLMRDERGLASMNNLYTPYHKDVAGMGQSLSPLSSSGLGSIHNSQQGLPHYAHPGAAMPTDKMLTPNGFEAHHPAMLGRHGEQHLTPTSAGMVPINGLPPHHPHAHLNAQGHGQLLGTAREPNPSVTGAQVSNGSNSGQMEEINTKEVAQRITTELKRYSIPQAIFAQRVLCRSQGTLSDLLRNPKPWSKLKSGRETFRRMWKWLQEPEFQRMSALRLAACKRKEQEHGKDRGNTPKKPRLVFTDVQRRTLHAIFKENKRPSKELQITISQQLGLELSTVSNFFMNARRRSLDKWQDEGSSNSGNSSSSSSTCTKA
Chain of Transcription factor E2F1 (Homo sapiens) (Q01094 whole entry, looked up): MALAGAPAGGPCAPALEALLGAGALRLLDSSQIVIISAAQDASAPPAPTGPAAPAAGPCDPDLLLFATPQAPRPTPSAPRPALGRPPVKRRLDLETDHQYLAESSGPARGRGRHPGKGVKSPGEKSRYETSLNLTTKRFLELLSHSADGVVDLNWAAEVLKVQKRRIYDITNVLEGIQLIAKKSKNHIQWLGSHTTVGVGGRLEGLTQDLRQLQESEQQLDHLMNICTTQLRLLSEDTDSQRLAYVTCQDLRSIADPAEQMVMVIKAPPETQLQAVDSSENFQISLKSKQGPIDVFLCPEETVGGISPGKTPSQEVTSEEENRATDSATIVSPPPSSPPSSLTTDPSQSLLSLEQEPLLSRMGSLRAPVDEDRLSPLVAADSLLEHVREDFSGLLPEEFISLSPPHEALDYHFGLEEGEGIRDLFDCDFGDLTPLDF

## CNC(=O)Oc1cccc2ccccc12
[1]
  outcome: inactive
[2]
  AC50: 9.92 µM (active)
[3]
  outcome: inactive
[4]
  outcome: inactive
[5]
  outcome: inactive
[6]
  AC50: 50 µM (active)
[7]
  outcome: inactive
[8]
  outcome: inactive
[9]
  outcome: inactive
[10]
  outcome: inactive
[11]
  outcome: inactive
[12]
  outcome: inactive
[13]
  outcome: inactive
[14]
  outcome: inactive
[15]
  outcome: inactive
[16]
  outcome: inactive
[17]
  outcome: inactive
[18]
  outcome: inactive
[19]
  AC50: 50 µM (active)

## COC(=O)NC(=S)Nc1ccccc1NC(=S)NC(=O)OC
[1]
  outcome: inactive
[2]
  outcome: inactive
[3]
  outcome: inactive
[4]
  outcome: inactive
[5]
  outcome: inactive
[6]
  outcome: inactive
[7]
  outcome: inactive
[8]
  outcome: inactive
[9]
  outcome: inactive
[10]
  outcome: inactive
[11]
  outcome: inactive
[12]
  outcome: inactive
[20]
  outcome: inactive
[13]
  outcome: inactive
[14]
  outcome: inactive
[15]
  outcome: inactive
[16]
  outcome: inactive
[17]
  outcome: inactive
[18]
  outcome: inactive
[19]
  outcome: inactive

## CCOc1cc(C(C)(C)C)ccc1C1COC(c2c(F)cccc2F)=N1 (stereo not given)
[1]
  outcome: inactive
[2]
  outcome: inactive
[3]
  outcome: inactive
[4]
  outcome: inactive
[5]
  outcome: inactive
[6]
  outcome: inactive
[7]
  outcome: inactive
[8]
  outcome: inactive
[9]
  outcome: inactive
[10]
  outcome: inactive
[11]
  outcome: inactive
[12]
  outcome: inactive
[13]
  outcome: inactive
[14]
  outcome: inactive
[15]
  outcome: inactive
[16]
  outcome: inactive
[17]
  outcome: inactive
[18]
  outcome: inactive
[19]
  AC50: 5.07 µM (active)

## Nc1c(Cl)c(F)nc(OCC(=O)O)c1Cl
[1]
  outcome: inactive
[2]
  outcome: inactive
[3]
  outcome: inactive
[4]
  outcome: inactive
[5]
  outcome: inactive
[6]
  outcome: inactive
[7]
  outcome: inactive
[8]
  outcome: inactive
[9]
  outcome: inactive
[10]
  outcome: inactive
[11]
  outcome: inactive
[20]
  outcome: inactive
[13]
  outcome: inactive
[14]
  outcome: inactive
[15]
  outcome: inactive
[16]
  outcome: inactive
[17]
  outcome: inactive
[18]
  outcome: inactive
[19]
  outcome: inactive

## O=P(O)(O)CCCl
[1]
  outcome: inactive
[2]
  outcome: inactive
[3]
  outcome: inactive
[4]
  outcome: inactive
[5]
  outcome: inactive
[6]
  outcome: inactive
[7]
  outcome: inactive
[8]
  outcome: inactive
[9]
  outcome: inactive
[10]
  outcome: inactive
[11]
  outcome: inactive
[12]
  outcome: inactive
[13]
  outcome: inactive
[14]
  outcome: inactive
[15]
  outcome: inactive
[16]
  outcome: inactive
[17]
  outcome: inactive
[18]
  outcome: inactive
[19]
  outcome: inactive

## CCCCOCN(C(=O)CCl)c1c(CC)cccc1CC
[1]
  outcome: inactive
[2]
  outcome: inactive
[3]
  outcome: inactive
[4]
  outcome: inactive
[5]
  outcome: inactive
[6]
  outcome: inactive
[7]
  outcome: inactive
[8]
  outcome: inactive
[9]
  outcome: inactive
[10]
  outcome: inactive
[11]
  outcome: inactive
[12]
  outcome: inactive
[20]
  outcome: inactive
[13]
  outcome: inactive
[14]
  outcome: inactive
[15]
  outcome: inactive
[16]
  outcome: inactive
[17]
  outcome: inactive
[18]
  outcome: inactive
[19]
  outcome: inactive

## CC(C)N1C(=O)N(c2ccccc2)CSC1=NC(C)(C)C
[1]
  outcome: inactive
[2]
  outcome: inactive
[3]
  outcome: inactive
[4]
  outcome: inactive
[5]
  outcome: inactive
[6]
  outcome: inactive
[7]
  outcome: inactive
[8]
  outcome: inactive
[9]
  outcome: inactive
[10]
  outcome: inactive
[11]
  outcome: inactive
[20]
  outcome: inactive
[13]
  outcome: inactive
[14]
  outcome: inactive
[15]
  outcome: inactive
[16]
  outcome: inactive
[17]
  outcome: inactive
[18]
  outcome: inactive
[19]
  outcome: inactive
